Records with an inconclusive call do not appear. Active and inactive are the calls of the source. Unless noted, the call rests on the fitted dose curve; in most records, active means well fitted curve in the direction sought with a large enough effect in the repeat runs; inconclusive means weak or mixed curves; inactive means no such curve, though single readings can be large; an effect the other way counts as inactive or inconclusive.
Legend:
[1] = qHTS assay to identify small molecule agonists of the estrogen receptor beta (ER-beta) signaling pathway - cell viability counter screen (AID 1259380); further: nearly all actives have a fitted effect of over 30% in size
In short: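 ER-beta-UAS-bla HEK293T cells in medium with 2% charcoal-stripped FBS, pre-incubated 6 hr, then treated 16 hr at 37C. Cytotoxicity read in the same wells by CellTiter-Glo luminescence after 30 min at room temperature.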

[2] = target: Androgen receptor (Homo sapiens) (UniProt P10275); assay: qHTS assay to identify small molecule agonists of the androgen receptor (AR) signaling pathway in the presence of an antagonist (AID 1259381; calls by dose curve; further: nearly all actives have a fitted effect of over 15% in size)
In short: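 MDA-kb2 cells carrying MMTV-luciferase (AR/GR responsive), 3,000 cells/well, co-treated with 3.0 uM nilutamide final. Compounds at 15 concentrations, 16 hr at 37C without CO2. Luciferase luminescence read after 30 min with ONE-Glo.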

[3] = qHTS assay to identify small molecule antagonists of the estrogen receptor beta (ER-beta) signaling pathway - cell viability counter screen (AID 1259382);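 further: HEK293T cells carrying ER-beta-UAS-bla reporter stimulated with estradiol; series mostly up to about 92 µM; nearly all actives have a fitted effect of over 55% in size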
In short: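 ER-beta-UAS-bla HEK293T cells in 2% charcoal-stripped FBS medium, treated with compound plus 1 nM 17-beta-estradiol for 16 h at 37C. Viability read by CellTiter-Glo luminescence after 30 min at room temperature in the same wells.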

[4] = qHTS assay to identify small molecule agonists or antagonists of the thyroid stimulating hormone receptor (TSHR) signaling pathway - wild type cell line counter screen (AID 1259384; calls by dose curve)
In short: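 Wild-type Hek293 cells, 800/well, 18 h at 37C, then compound with Ro20-1724 for 30 min RT. cAMP by HTRF (cAMP-d2/anti-cAMP cryptate), 1 h RT, fluorescence read. 15 concentrations, triplicates.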

[5] = target: Thyrotropin receptor (Homo sapiens) (UniProt P16473); assay: qHTS assay to identify small molecule antagonists of the thyroid stimulating hormone receptor (TSHR) signaling pathway (AID 1259385; calls by dose curve; further: nearly all actives have a fitted effect of over 20% in size)
In short: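 TSHR-HEK293 cells (800/well) plated 18 h, then compounds with Ro20-1724 and TSH at 1.5 ng/mL final, 30 min at room temperature. cAMP quantified by HTRF (cAMP-d2/anti-cAMP-cryptate, 1 h); 15 concentrations in triplicate.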

[6] = target: Progesterone receptor (Homo sapiens) (UniProt P06401); assay: qHTS assay to identify small molecule agonists of the progesterone receptor (PR) signaling pathway (AID 1346784; calls by dose curve; further: nearly all actives have a fitted effect of over 30% in size)
In short: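 Seed PR-UAS-bla HEK 293T cells (2% charcoal-stripped FBS), incubate 6 hr at 37C; add compounds in DMSO, 16 hr at 37C; add LiveBLAzer B/G substrate, 2 hr RT; read fluorescence intensity.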

[7] = qHTS assay to identify small molecule antagonists of the progesterone receptor (PR) signaling pathway - cell viability counter screen (AID 1346798); further: series mostly up to about 92 µM; nearly all actives have a fitted effect of over 50% in size
In short: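 Measures cytotoxicity in parallel with the PR antagonist reporter read: HEK293T PR-UAS-bla cells get compound and R5020 for 16 hr, and remaining viable cells are quantified by CellTiter-Glo luminescence.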

[8] = qHTS assay to identify small molecule agonists of the progesterone receptor (PR) signaling pathway - cell viability counter screen (AID 1346799; calls by dose curve; further: nearly all actives have a fitted effect of over 45% in size)
In short: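 Using the same plates as the PR reporter screen, HEK293T PR-UAS-bla cells received compounds for 16 hr at 37C and were then lysed with CellTiter-Glo; luminescence was read 30 min later at room temperature.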

[9] = qHTS assay to identify small molecule antagonists of the TGF-beta/Smad signaling pathway - cell viability counter screen (AID 1346824); further: nearly all actives have a fitted effect of over 50% in size
In short: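 SBE-bla HEK 293T cells, incubated overnight, then compound plus 0.25 ng/mL TGF-beta1 (stock added) for 5 hr at 37 C. Viability was read in the same wells by CellTiter-Glo luminescence after 30 min at room temperature.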

[10] = qHTS assay to identify small molecule agonists of the TGF-beta/Smad signaling pathway - cell viability counter screen (AID 1346829); further: top concentration of the series differs between compounds; nearly all actives have a fitted effect of over 45% in size
In short: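 Same-well cytotoxicity: CellTiter-Glo added after the 2 hr room-temperature beta-lactamase substrate step, luminescence measured 30 min later; cells had 5 hr of compound at 37 C.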

[11] = qHTS assay to identify small molecule agonists of the TGF-beta/Smad signaling pathway (AID 1346859; active means well fitted activation curve with a large enough effect in the signal ratio in the repeat runs, not every such curve was filed as active; the % refers to the signal ratio; further: series mostly up to about 77 µM)
In short: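 Beta-lactamase reporter activity downstream of Smad binding elements was measured in stably transfected HEK 293T cells; compounds were incubated for 5 hr, substrate for 2 hr at room temperature.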

[12] = target: Thyrotropin-releasing hormone receptor (Homo sapiens) (UniProt P34981); assay: qHTS assay to identify small molecule agonists of the thyrotropin-releasing hormone receptor (TRHR) signaling pathway (AID 1346891; calls by dose curve; further: series mostly up to about 58 µM)
In short: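 Overnight-plated (18 h, 37 °C, 5% CO2) TRHR-Hek293 cells; 2 h calcium dye at 37 °C; compound in DMSO; 3-min kinetic fluorescence read.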

[13] = Human pregnane X receptor (PXR) small molecule agonists, qHTS cell viability counter screen (AID 1346977); further: nearly all actives have a fitted effect of over 50% in size
In short: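 After a 5hr pre-incubation, PXR-Luc HepG2 cells received compounds plus positive control in DMSO and were kept 24hr at 37C. Cell viability was quantified by fluorescence from CellTiter-Fluor added for the final hour.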

[14] = Caspase-3/7 induction in HepG2 cells by small molecules, qHTS assay (AID 1346978); further: nearly all actives have a fitted effect of over 15% in size
In short: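 Wild-type HepG2 cells, 2,000/well, settled 5 hr at 37 C and 5% CO2, then compound-treated for 17 hr; caspase-3/7 activity read by luminescent Caspase-Glo 3/7 after 30 min at room temperature.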

[15] = Caspase-3/7 induction in CHO-K1 cells by small molecules, qHTS assay (AID 1346980); further: nearly all actives have a fitted effect of over 15% in size
In short: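 Wild-type CHO-K1 cells exposed to compounds for 17hr at 37 C, 5% CO2. Caspase-3/7 activity then measured by Caspase-Glo 3/7 luminescence after 30min at room temperature.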

[16] = qHTS assay to identify small molecule agonists of the estrogen receptor alpha (ER-alpha) signaling pathway in the presence of an antagonist - cell viability counter screen (AID 1259386);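 further: series mostly up to about 92 µM; cells exposed to compounds for 22 h at 37 °C before the viability read; nearly all actives have a fitted effect of over 30% in size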
In short: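 Cell viability in VM7Luc4E2 cells (endogenous full-length ER-alpha) measured by CellTiter-Fluor fluorescence in the same wells as the luciferase screen. Cells pre-cultured 5 days in charcoal-stripped serum, then treated 22 h with compounds at 15 concentrations plus 10.0nM ICI-182,780.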

[17] = target: Progesterone receptor (Homo sapiens) (UniProt P06401); assay: qHTS assay to identify small molecule antagonists of the progesterone receptor (PR) signaling pathway (AID 1346795; active means well fitted inhibition curve with a large enough effect in the signal ratio in the repeat runs, not every such curve was filed as active; the % refers to the signal ratio)
In short: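 Screening used a GripTite HEK293T line with PR-responsive UAS-beta-lactamase. Cells were challenged with compound in the presence of 1 nM R5020 final for 16 hr at 37C; B/G FRET substrate, 2 hr room temperature, fluorescence.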

[18] = target: Thyrotropin-releasing hormone receptor (Homo sapiens) (UniProt P34981); assay: qHTS assay to identify small molecule antagonists of the thyrotropin-releasing hormone receptor (TRHR) signaling pathway (AID 1346877; active means well fitted inhibition curve with a large enough effect in the repeat runs, not every such curve was filed as active; further: series mostly up to about 51 µM)
In short: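 TRHR-expressing HEK293 cells loaded with calcium dye for 2 h at 37 C; compounds pre-incubated 5 min at room temperature before TRH challenge at 1 nM final. Intracellular calcium fluorescence read kinetically for 3 min; 15 concentrations in triplicate.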

[19] = Caspase-3/7 induction in CHO-K1 cells by small molecules, qHTS cell viability counter screen (AID 1346979); further: nearly all actives have a fitted effect of over 35% in size
In short: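 Multiplexed with Caspase-Glo 3/7 in CHO-K1 cells, this counter screen added CellTiter-Fluor after 16hr of compound exposure and recorded fluorescence 1hr later.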

[20] = target: Estrogen receptor (Homo sapiens) (UniProt P03372); assay: qHTS assay to identify small molecule agonists of the estrogen receptor alpha (ER-alpha) signaling pathway in the presence of an antagonist (AID 1259383; calls by dose curve; further: top concentration of the series differs between compounds; nearly all actives have a fitted effect of over 15% in size)
In short: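 VM7Luc4E2 cells express endogenous full-length ER-alpha with an ERE-luciferase reporter and were hormone-deprived for 5 days. Compounds at 15 concentrations were added with 10.0nM ICI-182,780 for 22hr at 37C. Luminescence was read with ONE-Glo.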

Measured: Potency

Androgen receptor (Homo sapiens), sequence (P10275 whole entry, looked up): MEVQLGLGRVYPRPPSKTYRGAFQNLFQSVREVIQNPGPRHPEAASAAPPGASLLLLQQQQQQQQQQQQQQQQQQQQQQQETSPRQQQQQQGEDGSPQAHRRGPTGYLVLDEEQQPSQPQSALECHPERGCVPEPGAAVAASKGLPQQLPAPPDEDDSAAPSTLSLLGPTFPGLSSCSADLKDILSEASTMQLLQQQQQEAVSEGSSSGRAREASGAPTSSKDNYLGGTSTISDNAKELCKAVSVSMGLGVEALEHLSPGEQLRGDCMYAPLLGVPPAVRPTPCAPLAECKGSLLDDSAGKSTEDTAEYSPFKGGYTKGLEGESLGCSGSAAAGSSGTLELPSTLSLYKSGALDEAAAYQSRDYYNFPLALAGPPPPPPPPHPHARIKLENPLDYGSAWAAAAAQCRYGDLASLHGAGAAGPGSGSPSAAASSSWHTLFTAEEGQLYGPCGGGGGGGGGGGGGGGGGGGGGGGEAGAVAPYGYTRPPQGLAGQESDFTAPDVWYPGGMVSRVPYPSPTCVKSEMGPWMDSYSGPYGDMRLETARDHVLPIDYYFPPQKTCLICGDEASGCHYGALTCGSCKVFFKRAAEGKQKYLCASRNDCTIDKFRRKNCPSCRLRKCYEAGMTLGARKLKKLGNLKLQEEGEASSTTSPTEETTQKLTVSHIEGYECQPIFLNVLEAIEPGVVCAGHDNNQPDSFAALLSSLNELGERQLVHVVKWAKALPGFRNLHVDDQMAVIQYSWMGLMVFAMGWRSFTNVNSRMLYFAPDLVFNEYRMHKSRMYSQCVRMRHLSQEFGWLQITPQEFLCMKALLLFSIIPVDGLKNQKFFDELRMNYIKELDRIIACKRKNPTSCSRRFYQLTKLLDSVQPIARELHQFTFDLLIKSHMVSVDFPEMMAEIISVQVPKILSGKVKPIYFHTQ
Progesterone receptor (Homo sapiens), sequence (P06401 whole entry, looked up): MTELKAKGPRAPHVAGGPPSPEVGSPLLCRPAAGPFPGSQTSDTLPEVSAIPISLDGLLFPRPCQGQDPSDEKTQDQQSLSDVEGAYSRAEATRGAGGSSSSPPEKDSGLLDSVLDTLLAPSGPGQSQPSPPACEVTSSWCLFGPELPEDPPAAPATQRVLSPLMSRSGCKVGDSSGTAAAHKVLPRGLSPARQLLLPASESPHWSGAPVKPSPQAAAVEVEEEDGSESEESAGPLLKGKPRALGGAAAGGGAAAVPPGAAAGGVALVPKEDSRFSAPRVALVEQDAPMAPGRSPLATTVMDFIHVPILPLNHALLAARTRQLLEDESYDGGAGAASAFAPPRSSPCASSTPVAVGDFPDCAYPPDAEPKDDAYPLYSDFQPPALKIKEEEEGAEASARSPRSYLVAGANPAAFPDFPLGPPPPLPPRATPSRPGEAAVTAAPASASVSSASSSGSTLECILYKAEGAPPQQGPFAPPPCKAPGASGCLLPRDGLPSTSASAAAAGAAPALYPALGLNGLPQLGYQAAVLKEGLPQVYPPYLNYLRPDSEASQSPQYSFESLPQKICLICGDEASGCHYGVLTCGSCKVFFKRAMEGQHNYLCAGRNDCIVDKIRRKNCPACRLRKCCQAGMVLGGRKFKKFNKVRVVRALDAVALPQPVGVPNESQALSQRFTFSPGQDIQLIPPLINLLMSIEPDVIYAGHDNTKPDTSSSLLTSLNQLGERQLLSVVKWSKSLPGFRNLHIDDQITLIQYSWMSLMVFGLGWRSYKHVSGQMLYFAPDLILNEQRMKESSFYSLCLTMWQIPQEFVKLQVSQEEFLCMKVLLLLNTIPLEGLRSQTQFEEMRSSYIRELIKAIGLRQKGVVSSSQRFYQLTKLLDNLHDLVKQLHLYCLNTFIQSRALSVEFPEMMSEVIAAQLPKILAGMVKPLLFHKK
Thyrotropin-releasing hormone receptor (Homo sapiens), sequence (P34981 whole entry, looked up): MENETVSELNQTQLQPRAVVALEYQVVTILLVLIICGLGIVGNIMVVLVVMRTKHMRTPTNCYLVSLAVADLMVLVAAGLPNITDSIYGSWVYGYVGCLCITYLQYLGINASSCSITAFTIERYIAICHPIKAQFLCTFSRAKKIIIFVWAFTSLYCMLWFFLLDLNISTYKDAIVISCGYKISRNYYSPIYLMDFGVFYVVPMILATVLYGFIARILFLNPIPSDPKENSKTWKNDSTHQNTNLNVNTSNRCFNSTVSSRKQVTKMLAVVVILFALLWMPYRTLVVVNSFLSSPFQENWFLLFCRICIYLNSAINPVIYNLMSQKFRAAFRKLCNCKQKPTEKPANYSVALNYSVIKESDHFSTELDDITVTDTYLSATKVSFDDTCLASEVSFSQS
Thyrotropin receptor (Homo sapiens), sequence (P16473 whole entry, looked up): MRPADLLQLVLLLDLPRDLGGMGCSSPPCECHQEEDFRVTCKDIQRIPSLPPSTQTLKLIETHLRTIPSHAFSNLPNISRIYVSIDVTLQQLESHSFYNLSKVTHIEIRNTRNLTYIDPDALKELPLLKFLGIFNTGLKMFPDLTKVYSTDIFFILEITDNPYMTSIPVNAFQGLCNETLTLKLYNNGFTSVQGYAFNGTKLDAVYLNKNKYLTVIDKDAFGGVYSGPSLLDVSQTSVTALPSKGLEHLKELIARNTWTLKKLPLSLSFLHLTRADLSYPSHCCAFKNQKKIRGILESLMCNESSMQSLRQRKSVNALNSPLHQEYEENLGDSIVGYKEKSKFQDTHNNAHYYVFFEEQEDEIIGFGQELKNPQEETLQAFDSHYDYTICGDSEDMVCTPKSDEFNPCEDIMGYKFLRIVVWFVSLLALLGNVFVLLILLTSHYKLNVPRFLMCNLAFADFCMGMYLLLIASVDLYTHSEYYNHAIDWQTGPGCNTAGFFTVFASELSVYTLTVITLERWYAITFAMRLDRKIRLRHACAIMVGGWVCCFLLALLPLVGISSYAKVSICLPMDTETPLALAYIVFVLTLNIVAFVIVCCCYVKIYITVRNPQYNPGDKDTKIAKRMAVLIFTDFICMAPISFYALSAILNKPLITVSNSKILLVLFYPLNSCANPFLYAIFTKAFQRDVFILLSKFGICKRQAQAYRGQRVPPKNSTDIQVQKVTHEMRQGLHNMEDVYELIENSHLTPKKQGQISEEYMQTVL
Estrogen receptor (Homo sapiens), sequence (P03372 whole entry, looked up): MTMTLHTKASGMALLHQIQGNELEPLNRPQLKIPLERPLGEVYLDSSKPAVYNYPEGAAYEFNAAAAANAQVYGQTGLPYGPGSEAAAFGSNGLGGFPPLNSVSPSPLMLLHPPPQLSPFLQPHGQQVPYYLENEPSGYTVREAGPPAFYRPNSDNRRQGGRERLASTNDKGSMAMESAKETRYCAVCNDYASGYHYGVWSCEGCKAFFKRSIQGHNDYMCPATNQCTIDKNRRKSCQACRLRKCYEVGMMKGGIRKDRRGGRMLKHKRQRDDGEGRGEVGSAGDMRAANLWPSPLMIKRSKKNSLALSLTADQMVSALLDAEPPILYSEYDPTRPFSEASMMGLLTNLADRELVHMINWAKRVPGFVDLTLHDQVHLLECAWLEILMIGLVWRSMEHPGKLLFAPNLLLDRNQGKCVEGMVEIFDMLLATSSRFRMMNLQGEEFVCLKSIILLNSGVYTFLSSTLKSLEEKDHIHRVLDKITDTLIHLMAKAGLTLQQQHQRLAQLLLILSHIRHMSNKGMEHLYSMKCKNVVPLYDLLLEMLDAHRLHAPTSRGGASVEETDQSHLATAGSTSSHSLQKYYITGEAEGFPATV

Nc1ccc2c(S(=O)(=O)O)cccc2c1S(=O)(=O)O
not listed: [16] | [17] | [18] | [19] | [20]
inactive: all other assays above

Cc1ccc(C2OC[C@@H]3OC(c4ccc(C)cc4)O[C@H]([C@H](O)CO)[C@@H]3O2)cc1 (stereo not given in full)
not listed: [10] | [20]
inactive: all other assays above

CSc1nnc(C(C)(C)C)c(=O)[nH]1
not listed: [4] | [5] | [7] | [8] | [10] | [18] | [19] | [20]
inactive: all other assays above

O=[N+]([O-])c1ccc(CO)cc1
not listed: [4] | [5] | [10] | [17] | [19]
inactive: all other assays above

— PubChem BioAssay (Tox21)
